The record followed here is PubChem BioAssay AID651958 (The Scripps Research Institute Molecular Screening Center, 2012).

The whole screen tested about 370,000 compounds, of which about 2,000 (0.54%) were called active. Many of the other results were omitted from the sample, so actives are more common in it than they were. Unmarked numbers belong to inactive results. Cut-off read from the data, not from the text of the source: active = inhibition above about 30%; inactive = the rest.

One may read the inhibition as the relative decrease from the control value, in per cent.

The assay deals with Crimean-Congo hemorrhagic fever virus L polyprotein viral ovarian tumor (vOTU) protease domain. Description: CCHFV vOTU protease inhibitors, primary screen, biochemical, Pep-AMC substrate, fluorescence (AID 651958). Note: 0% = vehicle wells with enzyme and 100% = no enzyme wells. The settings on record: at 11.5 µM, stronger effect = higher value.
In the case of `Cc1nc(N)nc(SCc2ccc([N+](=O)[O-])cc2)c1N`, the inhibition was -13.9%.
Under `COc1ccc(CCn2c(O)c(C=NCCCn3ccnc3)c(=O)[nH]c2=O)cc1OC` stands 2.55%; under `CCCNC(=O)C1(C)CCN(C(=O)c2cc(F)ccc2C)C1` (stereo not drawn), 6.2%; under `O=C1NC[C@@H](CCCCN2CCN(CCc3ccc(O)cc3)C(=O)C2=O)N(CC2CCCCC2)C1=O`, -7.64%.
For the compound `COCCNC(=O)Nc1ccc2nc(-c3ccco3)c(-c3ccco3)nc2c1`, the inhibition is 36% (active).
Under `COc1ccc(C(=O)/C=C/c2ccc(-c3ccccc3)cc2)cc1CSCC(=O)O` stands 29.8% (active).
Under `CCc1ccc(/C=N/NC(=O)c2ccc(OC3CCCC3)cc2)s1` stands 12.3%; under `COc1ccc(C(=O)OCCN(C)C2CN(Cc3cn(Cc4cccc(C)c4)nn3)S(=O)(=O)C2)cc1OC` (stereo not drawn), -1.74%; under `C=CCC[C@H](CCCCC)OC(=O)/C=C/[C@H](O)[C@@H](O)C[C@@H](O)CC=C`, 18.2%.
Under `CC(C(=O)Nc1ccccc1-c1ccccc1)N1CCOCC1` (stereo not drawn) stands 30% (active); under `COc1ccc(S(=O)(=O)N(C)C[C@H]2OCc3cnnn3CCCC(=O)N([C@H](C)CO)C[C@H]2C)cc1`, -4.66%.
Consider `Cc1cc(N2CCNC[C@@H]2C)ccc1N1CC[C@H](O)C1`, for which the inhibition is -1.97%.
Under `CCCCN=C1C([N+](=O)[O-])=CC=C2C1=NC1(CCCCC1)N2O` stands 9.17%.
Consider `O=C(O)c1ccc(NS(=O)(=O)c2ccc3c(c2)C(=O)c2cc(S(=O)(=O)Nc4ccc(C(=O)O)cc4)ccc2-3)cc1`, for which the inhibition was 14.6%.
Turning to `CC1(c2cccc(Br)c2)NC(=O)N(CC(=O)NCCC2=CCCCC2)C1=O` (stereo not drawn), the inhibition was 6.44%.
Under `COc1cc(NC(=S)N2CCCC(C)C2)c(OC)cc1Cl` (stereo not drawn) stands 7.18%; under `CC(=O)N=c1ncn(CC(COC(C)=O)OC(C)=O)c2nc[nH]c12` (stereo not drawn), 6.99%.
Under `Cc1cccc(C)c1NC(=O)CNC(=O)Cc1ccc(Br)cc1` stands -10.5%.
Under `COc1ccc(F)cc1C(=O)C1CCCN(C(=O)CCc2ccccn2)C1` (stereo not drawn) stands 32.7% (active); under `Cc1ccc(S(=O)(=O)NC(C(=O)N2CCOCCOCCOCCOCC2)c2ccccc2)cc1` (stereo not drawn), -5.21%.
`CCOCCc1c(O)[nH]c(=S)[nH]c1=O`: the inhibition is 5.12%.
Under `CC(C(=O)Nc1ccc(Cl)cc1Cl)N1CC=C(c2ccccc2)CC1` (stereo not drawn) stands -3.9%.
Under `COP(=O)(OC)C(NC(=O)c1ccc(C)cc1)C(Cl)(Cl)Cl` (stereo not drawn) stands -12.8%; under `CC(C)(C)OC(=O)NCCCCCNC(=O)c1[nH]cnc1C(=O)Nc1nccs1`, 0.59%.
Turning to `CC(C)Cn1c(N)c(C(=O)NCc2cccs2)c2nc3ccccc3nc21`, the inhibition was 85.8% (active).
Under `COc1ccc2c(c1)[C@@]13CCCCC1[C@@H](C2)NCC3` (stereo partly drawn) stands -1.34%; under `Cc1ccc(NC(=S)NCCN2CCOCC2)cc1`, 36.5% (active).
Under `CN(CC(=O)NCC(c1ccccc1)N1CCCC1)S(=O)(=O)c1ccc(Cl)cc1` (stereo not drawn) stands -5.38%.
Under `CCC(C)(C(=O)NC1CCCC1)N(C(=O)CNC(C)=O)c1ccc(C)cc1` (stereo not drawn) stands 7.89%; under `CC(=O)NC(C(=O)NCC(N)=O)C(C)C` (stereo not drawn), 3.21%; under `O=S1(=O)CC(N2CCN(CCO)CC2)CN1Cc1cn(Cc2ccc(Cl)cc2)nn1` (stereo not drawn), -2.07%.
Regarding `O=C(NC1CCN(C(=S)NCc2ccco2)CC1)c1ccc(F)cc1`, the inhibition was 13.2%.
Under `COc1cc(CN2CCCN(C)CC2)c([N+](=O)[O-])cc1OC` stands -3.03%; under `COC(=O)C[C@H]1C[C@@H]2c3cc(NC(=O)Nc4ccccc4)ccc3O[C@@H]2[C@@H](CO)O1`, -2.2%.
Take `CCN(CC)c1ccc(NC(=O)CN2C(=O)NC3(CCc4ccccc43)C2=O)cc1` (stereo not drawn): the inhibition was -2.95%.
Under `COc1cc(CN(C)Cc2nc3cc(C(F)(F)F)ccc3c(=O)[nH]2)ccc1OC(F)F` stands 14.7%.
Under `CCCCC(=O)N(C)c1c(CC)nc2c(OCc3ccc(Cl)cc3Cl)cccn12` stands 28.5%; under `O=C(c1ccc(N2CCCC2=O)cc1)N1CCN(c2ccc(C(F)(F)F)cc2[N+](=O)[O-])CC1`, 3.99%; under `O=C1C=C(NS(=O)(=O)c2ccccc2)C(=O)c2ccccc21`, 41.9% (active).
Under `CCCC(=O)NC(=S)Nc1ccc(CN2CCOCC2)cc1` stands 9.86%.
For `O=C(c1ccccc1)c1cccn1CC(=O)N1CCN(c2ccc(F)cc2)CC1`, the inhibition is -2.38%.
Under `Cc1nnc(NC(=O)Cn2c(=O)sc3ccccc32)s1` stands -3.29%; under `CCOc1cc(S(=O)(=O)NC2CC(C)(C)NC(C)(C)C2)ccc1F`, 13.1%; under `CN(C)N1C(N)=C(C#N)C(c2ccc(Br)cc2)C2=C1CCCC2=O` (stereo not drawn), 35.1% (active).
Under `CCOc1ccccc1NC(=O)c1cc(S(=O)(=O)N2CCC3(CC2)OCCO3)ccc1F` stands -13.4%; under `CN(C)C(=O)c1ccc2c(c1)C1C3CCC(C3)C1C(c1ccccc1)N2` (stereo not drawn), 5.37%; under `CCOc1cc(NC(=O)CCl)c(OCC)cc1NC(C)=O`, 11.3%.
Under `NS(=O)(=O)c1ccc(CCNC(=O)c2ccc(Cl)cc2[N+](=O)[O-])cc1` stands 2.43%.
`O=C1Nc2ccccc2-n2nnnc2C1N1CCN(c2cccc(C(F)(F)F)n2)CC1` (stereo not drawn): the inhibition was 32.5% (active).
Under `CC(C)CC1(C)NC(=O)N(CC(=O)Nc2ccc3c(c2)OCCO3)C1=O` (stereo not drawn) stands -6.35%.
Under `CC1CCCN(S(=O)(=O)c2ccc(N(C(=O)c3cnccn3)C(C(=O)NC3CCCCC3)c3cccs3)cc2)C1` (stereo not drawn) stands 3.18%; under `CN(C)c1ccc(NC(=O)CSc2n[nH]c(-c3ccco3)n2)cc1`, 4.49%.
With `CCN(CC)C(=O)C1=C(C)N(Cc2ccc(C(C)(C)C)cc2)C(=O)C(CC(=O)NCc2cccc3ccccc23)C1` (stereo not drawn), the inhibition was 31.8% (active).
`CCOC(=O)c1c(C)[nH]c2c1-c1ccccc1C(=O)C2=O`: the inhibition was 108% (active).
Under `Clc1ccc(C(Cn2ccnc2)OCc2ccsc2Cl)c(Cl)c1` (stereo not drawn) stands 9.88%; under `O=[N+]([O-])c1cc(S(=O)(=O)Nc2cccc(Cl)c2)ccc1N=Nc1c(O)[nH]c2ccccc12`, -13%; under `CC1CCCCC12NC(=O)N(CC(=O)OCC(=O)NCc1ccc(F)cc1)C2=O` (stereo not drawn), 34.9% (active).
Under `CSCCC(NS(=O)(=O)c1ccc2c(c1)oc(=O)n2C)C(=O)NC1CCCc2ccccc21` (stereo not drawn) stands 7.61%; under `Cc1cc(Cl)c(S(=O)(=O)NCc2cccnc2)cc1OCC(N)=O`, -2.02%.
Turning to `O=C(Cc1ccc(NC(=O)C2CCCN(C(=O)CCc3ccccc3)C2)cc1)Nc1ccc(C(=O)N2CCOCC2)cc1` (stereo not drawn), the inhibition was 23.1%.
Under `O=C(COc1coc(CN2CCN(c3ccccc3)CC2)cc1=O)N1CCc2ccccc21` stands -8.86%; under `Cc1cc(OC(C)C(=O)Nc2ccc(S(=O)(=O)Nc3onc(C)c3C)cc2)cc(C)c1Cl` (stereo not drawn), 35.2% (active).
Under `COc1cccc(NC(=O)CS(=O)(=O)c2cn(CC(=O)N3CCOCC3)c3ccccc23)c1` stands 6.34%.
Under `Cc1ccc(-n2ncc(C(=O)NC3CC3)c2C2CCN(C(=O)OC(C)(C)C)CC2)c(C)c1` stands 16%; under `Cc1cccc(C)c1NC1=NC(=S)N(c2ccc(N(C)C)cc2)C1(C)C`, 27.5%; under `O=C(Cn1cc(C(F)(F)F)ccc1=O)Nc1ccc2c(c1)OCCO2`, 8.6%.
As to `CC(C)C[C@H](NC(=O)C1CCC(CNC(=O)[C@@H]2CCCN2C(=O)OC(C)(C)C)CC1)C(=O)O` (stereo partly drawn), the inhibition is -6.89%.
Under `CCCCCC(=O)N1C[C@H](O)[C@@H](n2cc(COC(=O)c3ccccc3)nn2)C[C@@H]1c1ccc(C)cc1` stands 30.5% (active); under `COc1cc(C(=O)N2CCN(C/C=C/c3ccccc3)CC2)cc(OC)c1C`, 11.4%; under `Cc1ccc(C)c(OCCC(=O)OCC(=O)NC(=O)NCc2ccccc2)c1`, 0.04%.
In the case of `COc1c(F)c(F)c(-c2csc(N)n2)c(F)c1F`, the inhibition is -1.03%.
Under `CCNC(=S)N1CCN(S(=O)(=O)c2ccc(Cl)s2)CC1` stands 11.2%; under `Cc1ccnc(NS(=O)(=O)c2ccc(NC(=O)c3oc4ccc(F)cc4c3C)cc2)n1`, -2.26%.
Under `COc1ccc2c(c1)CCc1cn3ncc(C#N)c3nc1-2` stands -345%.
In the case of `CCCSc1nc(NCc2ccco2)c2c3c(sc2n1)COC(C)(CC)C3` (stereo not drawn), the inhibition is 30.9% (active).
Under `CCOC(=O)N1CCC(NC(=O)Cc2cn(C)c3ccccc23)CC1` stands 3.03%; under `COc1ccccc1C(=O)NCCC(=O)NN1C(=O)NC2(CCCCC2)C1=O`, -3.82%.
With `COc1ccc(NC(=O)CNC(=O)Cn2ccc3ccccc3c2=O)c(OC)c1`, the inhibition is -6.81%.
Turning to `CCNC(=S)N1CCN(c2ncccn2)CC1`, the inhibition is 43.8% (active).
Under `OCC(CO)(CO)NCc1ccc(-c2ccccc2)cc1` stands -4.11%; under `CN1CCN(S(=O)(=O)c2cccc(C(=O)Nc3sccc3C#N)c2)CC1`, -2.97%; under `Cc1ccn2c(c1)nc(=O)c1cc(S(=O)(=O)N3CCC(C)CC3)ccc12`, -11.7%.
Under `COCCNC(=O)C1C(=O)Nc2ccccc2C(=O)N1c1ccc2c(c1)OCCO2` (stereo not drawn) stands 26.3%.
Under `Cc1cccc(N(C(=O)c2sc(C)nc2C)C(C(=O)NCC2CCCO2)c2ccccc2)c1` (stereo not drawn) stands -8.32%; under `Cc1ccc(S(=O)(=O)/N=C2\C=C(NS(=O)(=O)c3ccc(C)cc3)C(=O)c3ccccc32)cc1`, 77.7% (active).
Turning to `Cc1ccc(C(=O)NC2CC(C)(C)NC(C)(C)C2)c(C)c1`, the inhibition was -8.23%.
Under `CCC(C(=O)NCc1cccnc1)n1nc(C)c2sc3ccccc3c2c1=O` (stereo not drawn) stands -2%.
Turning to `CC(C(=O)N=Nc1c(O)n(C)c2ccc(Br)cc12)n1cnc2ccccc2c1=O` (stereo not drawn), the inhibition was -4.46%.
